# This is part of a sample that, as a whole, favours compounds with a hit. Of some 79,000 tested, about 15% had one in any assay. A number with no mark means an inactive call. The source made the active and inactive calls. No stated cut-off is given here; in the data, active means growth inhibition above about 70%; inactive means the rest. Starred links: 1 amine or outer side, 2 acyl side, 3 side chain; linkers in the order of their positions; H or OH if unused. Positions of bridges follow the written chain, without caps; N, C: chain ends. Non-standard residues stand in square brackets, D forms with d. Residues, ends and D or L forms follow the SMILES beside them. Chains are numbered I, II in the order given. Actinocin(9to1) = Cc1c2oc3c(C)ccc(C(=O)[*:1])c3nc-2c(C(=O)[*:2])c(N)c1=O; aThr = C[C@H](O)[C@H](N)C(=O)O; NMeV = CN[C@H](C(=O)O)C(C)C; Sar = CNCC(=O)O
# Legend:
# [1] = NCI Yeast Anticancer Drug Screen. Data for the rad52 strain (AID 147);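 further: 0% = growth of vehicle-treated control cultures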; conditions: S. cerevisiae rad52 mutant growth inhibition, active compounds read high
# In short: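 Compounds are applied to a genetically defined yeast strain lacking normal DNA damage repair, and inhibition of growth is expressed relative to cultures given vehicle only.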
# [2] = NCI Yeast Anticancer Drug Screen. Data for the wt1 strain (AID 149);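 further: 0% = growth of vehicle-treated wt1 cultures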; conditions: S. cerevisiae wt1 strain (SPY 50644) growth inhibition, active compounds read high
# In short: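 Compounds are added to wt1 yeast cultures. Growth is then measured. Inhibition is expressed relative to vehicle-treated controls.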
# [3] = NCI Yeast Anticancer Drug Screen. Data for the rad50EPP+ strain (AID 151);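 further: 0% = growth of vehicle-treated control cultures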; conditions: S. cerevisiae rad50 mutant strain, active compounds read high
# In short: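 Compounds were applied to the rad50EPP+ yeast strain, which bears a defined DNA repair alteration, and growth inhibition was determined relative to vehicle-treated cultures.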
# [4] = NCI Yeast Anticancer Drug Screen. Data for the rad50 strain (AID 155);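 further: 0% = growth of vehicle-only cultures of the same strain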; conditions: S. cerevisiae rad50 strain growth inhibition, active compounds read high
# In short: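 Inhibition values express reduced yeast growth in compound-treated cultures relative to vehicle-treated controls.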
# [5] = NCI Yeast Anticancer Drug Screen. Data for the mec2-1 strain (AID 157); conditions: S. cerevisiae mec2-1 strain, active compounds read high
# In short: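 Strain: mec2-1 (DNA repair/cell cycle alteration). Compound exposure, then growth measured; inhibition expressed relative to vehicle.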
# [6] = NCI Yeast Anticancer Drug Screen. Data for the rad14 strain (AID 159);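 further: 0% = growth of vehicle-treated control cultures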; conditions: S. cerevisiae rad14 strain growth inhibition, active compounds read high
# In short: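 A mutant yeast strain defective in DNA damage repair is treated with compound; inhibition of its growth is scored against untreated, vehicle-exposed cultures.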
# [7] = NCI Yeast Anticancer Drug Screen. Data for the CLN2oe strain (AID 163);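 further: 0% = growth of vehicle-only control cultures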; conditions: S. cerevisiae CLN2oe strain, active compounds read high
# In short: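 Growth of a genetically modified yeast strain is measured after compound exposure and compared with cultures given vehicle alone.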
# [8] = NCI Yeast Anticancer Drug Screen. Data for the cln2 rad14 strain (AID 165);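 further: 0% = growth equal to vehicle treated cultures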; conditions: S. cerevisiae cln2 rad14 strain, active compounds read high
# In short: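 Compounds are applied to the cln2 rad14 yeast strain, and growth is then compared with that of vehicle-treated cultures to give inhibition.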
# [9] = NCI Yeast Anticancer Drug Screen. Data for the bub3 strain (AID 167); conditions: S. cerevisiae bub3 mutant strain, active compounds read high
# In short: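 Steps: expose the mutant yeast strain to compound; grow alongside vehicle-treated cultures; measure growth; express inhibition against the vehicle cultures.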
# [10] = NCI Yeast Anticancer Drug Screen. Data for the wt2 strain (AID 169);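 further: 0% = growth of vehicle-treated yeast cultures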; conditions: S. cerevisiae wt2 strain growth inhibition, active compounds read high
# In short: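 This strain belongs to a panel of yeast strains with defined genetic alterations in DNA damage repair or cell cycle control. Compounds are applied, and growth inhibition is measured against vehicle-treated cultures.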
# [11] = NCI Yeast Anticancer Drug Screen. Data for the mlh1 strain (AID 171);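 further: 0% = growth of vehicle-treated control cultures of the same strain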; conditions: S. cerevisiae mlh1 strain growth inhibition, active compounds read high
# In short: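 Growth of the mutant yeast strain after compound exposure, expressed as inhibition relative to vehicle-only controls.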
# [12] = NCI Yeast Anticancer Drug Screen. Data for the sgs1 strain (AID 173);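 further: 0% = growth of vehicle-only control cultures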; conditions: S. cerevisiae sgs1 mutant, active compounds read high
# In short: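 Growth of a yeast strain bearing a defined genetic alteration is measured after compound treatment. Inhibition is expressed relative to vehicle-only controls.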
# [13] = NCI Yeast Anticancer Drug Screen. Data for the mlh1 rad18 strain (AID 175); conditions: S. cerevisiae mlh1 rad18 strain growth inhibition, active compounds read high
# In short: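 Read-out is yeast growth inhibition, calculated against vehicle-only controls. The compound was applied to a strain engineered with DNA damage repair alterations.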
# [14] = NCI Yeast Anticancer Drug Screen. Data for the rad18 strain (AID 177); conditions: S. cerevisiae rad18 mutant growth inhibition, active compounds read high
# In short: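 Growth of the mutant yeast strain after compound exposure, normalised to vehicle-only cultures.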
# [15] = NCI Yeast Anticancer Drug Screen. Data for the mgt1 strain (AID 153); conditions: S. cerevisiae mgt1 mutant growth inhibition, active compounds read high
# In short: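 Strain: mgt1 yeast, one of a set carrying defined DNA damage repair or cell cycle control alterations. Compound-treated growth compared with vehicle.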
# [16] = NCI Yeast Anticancer Drug Screen. Data for the sgs1 mgt1 strain (AID 161);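 further: 0% = growth of cultures given vehicle only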; conditions: S. cerevisiae sgs1 mgt1 strain, active compounds read high
# In short: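 Mutant yeast exposed to compound; growth scored against vehicle-only wells.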
# [17] = at 5.0 µM (retest, dose inferred, filed as 0.5)
# [18] = at 50.0 µM (retest, dose inferred, filed as 5.0)
smiles,measurement,setting,value
"Cc1c2oc3c(C)ccc(C(=O)N[C@@H]4C(=O)N[C@H](C(C)C)C(=O)N5CCC[C@H]5C(=O)N(C)CC(=O)N(C)[C@@H](C(C)C)C(=O)O[C@H]4C)c3nc-2c(C(=O)N[C@@H]2C(=O)N[C@H](C(C)C)C(=O)N3CCC[C@H]3C(=O)N(C)CC(=O)N(C)[C@@H](C(C)C)C(=O)O[C@H]2C)c(N)c1=O (I: [aThr][dV]P[Sar][NMeV] / II: [aThr][dV]P[Sar][NMeV]; ester I:1-I:C, II:1-II:C; linker I:N-II:N via Actinocin(9to1))",growth inhibition,[1]; at 1.2 µM,5%
same,growth inhibition,[1]; at 3.7 µM,38%
same,growth inhibition,[1]; at 11.0 µM,85% (active)
same,growth inhibition,[1]; at 33.0 µM,96% (active)
same,growth inhibition,[1]; at 100.0 µM,98% (active)
same,growth inhibition,[2]; at 1.2 µM,0%
same,growth inhibition,[2]; at 3.7 µM,19%
same,growth inhibition,[2]; at 11.0 µM,58%
same,growth inhibition,[2]; at 33.0 µM,95% (active)
same,growth inhibition,[2]; at 100.0 µM,95% (active)
same,growth inhibition,[3]; at 1.2 µM,2%
same,growth inhibition,[3]; at 3.7 µM,53%
same,growth inhibition,[3]; at 11.0 µM,94% (active)
same,growth inhibition,[3]; at 33.0 µM,97% (active)
same,growth inhibition,[3]; at 100.0 µM,99% (active)
same,growth inhibition,[4]; at 1.2 µM,9%
same,growth inhibition,[4]; at 3.7 µM,59%
same,growth inhibition,[4]; [17],65%
same,growth inhibition,[4]; at 11.0 µM,92% (active)
same,growth inhibition,[4]; at 33.0 µM,98% (active)
same,growth inhibition,[4]; [18],98% (active)
same,growth inhibition,[4]; at 50.0 µM,91.2% (active)
same,growth inhibition,[4]; at 100.0 µM,99% (active)
same,growth inhibition,[5]; at 1.2 µM,1%
same,growth inhibition,[5]; at 3.7 µM,29%
same,growth inhibition,[5]; [17],53%
same,growth inhibition,[5]; at 11.0 µM,84% (active)
same,growth inhibition,[5]; at 33.0 µM,97% (active)
same,growth inhibition,[5]; [18],99% (active)
same,growth inhibition,[5]; at 50.0 µM,93% (active)
same,growth inhibition,[5]; at 100.0 µM,98% (active)
same,growth inhibition,[6]; at 1.2 µM,3%
same,growth inhibition,[6]; at 3.7 µM,32%
same,growth inhibition,[6]; at 11.0 µM,75% (active)
same,growth inhibition,[6]; at 33.0 µM,97% (active)
same,growth inhibition,[6]; at 100.0 µM,98% (active)
same,growth inhibition,[7]; at 1.2 µM,8%
same,growth inhibition,[7]; at 3.7 µM,32%
same,growth inhibition,[7]; at 11.0 µM,94% (active)
same,growth inhibition,[7]; at 33.0 µM,97% (active)
same,growth inhibition,[7]; at 100.0 µM,99% (active)
same,growth inhibition,[8]; [17],34%
same,growth inhibition,[8]; [18],92% (active)
same,growth inhibition,[8]; at 50.0 µM,89.3% (active)
same,growth inhibition,[9]; at 1.2 µM,3%
same,growth inhibition,[9]; at 3.7 µM,28%
same,growth inhibition,[9]; [17],24%
same,growth inhibition,[9]; at 11.0 µM,90% (active)
same,growth inhibition,[9]; at 33.0 µM,96% (active)
same,growth inhibition,[9]; [18],96% (active)
same,growth inhibition,[9]; at 50.0 µM,92% (active)
same,growth inhibition,[9]; at 100.0 µM,98% (active)
same,growth inhibition,[10]; at 1.2 µM,0%
same,growth inhibition,[10]; at 3.7 µM,26%
same,growth inhibition,[10]; at 11.0 µM,91% (active)
same,growth inhibition,[10]; at 33.0 µM,98% (active)
same,growth inhibition,[10]; at 100.0 µM,99% (active)
same,growth inhibition,[11]; at 1.2 µM,2%
same,growth inhibition,[11]; at 3.7 µM,28%
same,growth inhibition,[11]; at 11.0 µM,94% (active)
same,growth inhibition,[11]; at 33.0 µM,98% (active)
same,growth inhibition,[11]; at 100.0 µM,99% (active)
same,growth inhibition,[12]; at 1.2 µM,3%
same,growth inhibition,[12]; at 3.7 µM,30%
same,growth inhibition,[12]; at 11.0 µM,91% (active)
same,growth inhibition,[12]; at 33.0 µM,97% (active)
same,growth inhibition,[12]; at 100.0 µM,99% (active)
same,growth inhibition,[13]; [17],61%
same,growth inhibition,[13]; [18],98% (active)
same,growth inhibition,[13]; at 50.0 µM,90.5% (active)
same,growth inhibition,[14]; at 1.2 µM,-2%
same,growth inhibition,[14]; at 3.7 µM,18%
same,growth inhibition,[14]; at 11.0 µM,92% (active)
same,growth inhibition,[14]; at 33.0 µM,96% (active)
same,growth inhibition,[14]; at 100.0 µM,98% (active)
CCN(CC)c1cccc(Nc2nc3ccccc3s2)c1,growth inhibition,[2]; at 1.2 µM,8%
same,growth inhibition,[2]; at 3.7 µM,10%
same,growth inhibition,[2]; at 11.0 µM,6%
same,growth inhibition,[2]; at 33.0 µM,7%
same,growth inhibition,[2]; at 100.0 µM,5%
same,growth inhibition,[3]; at 1.2 µM,-9%
same,growth inhibition,[3]; at 3.7 µM,0%
same,growth inhibition,[3]; at 11.0 µM,-2%
same,growth inhibition,[3]; at 33.0 µM,1%
same,growth inhibition,[3]; at 100.0 µM,19%
same,growth inhibition,[15]; at 1.2 µM,6%
same,growth inhibition,[15]; at 3.7 µM,6%
same,growth inhibition,[15]; at 11.0 µM,5%
same,growth inhibition,[15]; at 33.0 µM,7%
same,growth inhibition,[15]; at 100.0 µM,7%
same,growth inhibition,[4]; at 1.2 µM,8%
same,growth inhibition,[4]; at 3.7 µM,9%
same,growth inhibition,[4]; [17],-4%
same,growth inhibition,[4]; at 11.0 µM,5%
same,growth inhibition,[4]; at 33.0 µM,7%
same,growth inhibition,[4]; [18],2%
same,growth inhibition,[4]; at 50.0 µM,1.6%
same,growth inhibition,[4]; at 100.0 µM,7%
same,growth inhibition,[5]; at 1.2 µM,13%
same,growth inhibition,[5]; at 3.7 µM,14%
same,growth inhibition,[5]; [17],-5%
same,growth inhibition,[5]; at 11.0 µM,15%
same,growth inhibition,[5]; at 33.0 µM,16%
same,growth inhibition,[5]; [18],1%
same,growth inhibition,[5]; at 50.0 µM,7.7%
same,growth inhibition,[5]; at 100.0 µM,8%
same,growth inhibition,[6]; at 1.2 µM,7%
same,growth inhibition,[6]; at 3.7 µM,7%
same,growth inhibition,[6]; at 11.0 µM,7%
same,growth inhibition,[6]; at 33.0 µM,7%
same,growth inhibition,[6]; at 100.0 µM,7%
same,growth inhibition,[16]; [17],3%
same,growth inhibition,[16]; [18],21%
same,growth inhibition,[16]; at 50.0 µM,17.4%
same,growth inhibition,[7]; at 1.2 µM,-3%
same,growth inhibition,[7]; at 3.7 µM,1%
same,growth inhibition,[7]; at 11.0 µM,-1%
same,growth inhibition,[7]; at 33.0 µM,-4%
same,growth inhibition,[7]; at 100.0 µM,-10%
same,growth inhibition,[8]; [17],-9%
same,growth inhibition,[8]; [18],-1%
same,growth inhibition,[8]; at 50.0 µM,-7.1%
same,growth inhibition,[9]; at 1.2 µM,0%
same,growth inhibition,[9]; at 3.7 µM,-1%
same,growth inhibition,[9]; [17],32%
same,growth inhibition,[9]; at 11.0 µM,5%
same,growth inhibition,[9]; at 33.0 µM,14%
same,growth inhibition,[9]; [18],83% (active)
same,growth inhibition,[9]; at 50.0 µM,89.8% (active)
same,growth inhibition,[9]; at 100.0 µM,30%
same,growth inhibition,[10]; at 1.2 µM,-1%
same,growth inhibition,[10]; at 3.7 µM,-1%
same,growth inhibition,[10]; at 11.0 µM,-1%
same,growth inhibition,[10]; at 33.0 µM,-2%
same,growth inhibition,[10]; at 100.0 µM,-3%
same,growth inhibition,[11]; at 1.2 µM,10%
same,growth inhibition,[11]; at 3.7 µM,9%
same,growth inhibition,[11]; at 11.0 µM,10%
same,growth inhibition,[11]; at 33.0 µM,9%
same,growth inhibition,[11]; at 100.0 µM,8%
same,growth inhibition,[12]; at 1.2 µM,8%
same,growth inhibition,[12]; at 3.7 µM,7%
same,growth inhibition,[12]; at 11.0 µM,7%
same,growth inhibition,[12]; at 33.0 µM,7%
same,growth inhibition,[12]; at 100.0 µM,5%
same,growth inhibition,[13]; [17],4%
same,growth inhibition,[13]; [18],20%
same,growth inhibition,[13]; at 50.0 µM,25.1%
same,growth inhibition,[14]; at 1.2 µM,7%
same,growth inhibition,[14]; at 3.7 µM,7%
same,growth inhibition,[14]; at 11.0 µM,6%
same,growth inhibition,[14]; at 33.0 µM,3%
same,growth inhibition,[14]; at 100.0 µM,1%

# Source: PubChem BioAssay (NCI)
